# Source: PubChem BioAssay AID434970 (Sanford-Burnham Center for Chemical Genomics, 2010)
# Out of some 11,000 compounds screened, about 310 (2.8%) were called active. Rule as the data show it: active = activity change below about -85%; inactive = the rest. Many of the other results were omitted from the sample, so actives are more common in it than they were.
# Tested on: intestinal alkaline phosphatase [Mus musculus]
# Experiment: mouse intestinal phosphatase enzyme activation – biochemical, luminescence, single concentration, confirmation (AID 434970)
# Conditions: purified mouse IAP, CDP-Star luminescence, 30 min, at 10 µM; activation factor: measured here: IAP activation factor, stronger effect = higher value; activity change, negative = activation: stronger effect = lower value
Structure (SMILES),activation factor,"activity change, negative = activation"
C[C@H](CO)N1C[C@H](C)[C@@H](CN(C)S(C)(=O)=O)Oc2ccc(NC(=O)Nc3ccc(C(F)(F)F)cc3)cc2C1=O,1.83,-83.2% (inactive)
O=C(c1cccs1)[C@@H]1[C@@H]2C(=O)N(Cc3ccc4c(c3)OCO4)C(=O)[C@@H]2C2c3ccccc3C=CN21 (stereo partly drawn),0.569,43.1% (inactive)
Cc1ccc(CN2CCC(C(=O)Nc3cccc(-c4cccc(F)c4)c3)CC2)o1,1.48,-48.2% (inactive)
CCOc1ccccc1NC(=O)N1C2CCCC1CC(NC(=O)C1CC1)C2 (stereo not drawn),1.05,-5.1% (inactive)
COc1ccc(NC(=O)Nc2ccc3c(c2)C(=O)N([C@H](C)CO)C[C@H](C)[C@@H](CN(C)C(=O)Nc2ccc4c(c2)OCO4)O3)cc1,1.63,-62.9% (inactive)
COC(=O)CCN(C(=O)C1C2CC3CC(C2)CC1C3)c1ccccn1 (stereo not drawn),0.948,5.2% (inactive)
Cc1ccccc1NC(=S)NC(NC(=O)COc1ccccc1)C(Cl)(Cl)Cl (stereo not drawn),1.73,-73% (inactive)
Cc1oc(-c2cccs2)nc1CSCC(=O)NC1CC1,0.893,10.8% (inactive)
CC(C)N(C(=O)[C@H]1C[C@H](CC(=O)NCCc2ccccn2)C(=O)N2CCc3c([nH]c4cc(-c5ccco5)ccc34)[C@]12C)C(C)C,1.14,-14.4% (inactive)
COc1cc(C2CC(=O)Oc3ccc(C(C)(C)C)cc32)cc(OC)c1OC (stereo not drawn),1.07,-6.8% (inactive)
OC[C@@H]1[C@@H](c2ccc(Cl)cc2)C(c2ccccc2)=NN1c1ccccc1,1.77,-76.8% (inactive)
Cc1nc(SCN2C(=O)c3ccccc3C2=O)n[nH]1,0.945,5.55% (inactive)
O=C(N/C=C/c1ccccc1)Nc1ccc(Cl)cc1,2.71,-171% (active)
CCn1cc(CN2CCC(C(=O)Nc3cccc(-c4cccc(Cl)c4)c3)CC2)c(C)n1,4.96,-396% (active)
CSCCC(NC(=O)c1ccc(=O)n(C)n1)c1nc2ccccc2[nH]1 (stereo not drawn),0.931,6.9% (inactive)
CC1(C)Cc2c(sc3c2C2=NCCN2C=N3)CO1,0.94,5.95% (inactive)
O=C1CC(c2ccco2)Sc2nc3ccccc3n21 (stereo not drawn),0.801,19.9% (inactive)
Cc1cc(Cn2nc(-c3ccccc3)cc2C(=O)NCc2cccc(Br)c2)on1,3.29,-230% (active)
Cc1ccc(SCc2nc3ccccc3n2CC(=O)Nc2ccc(Cl)cc2)cc1,1.85,-85.5% (active)
COc1ccc(NC(=O)N(C)C[C@H]2Oc3ccc(NC(=O)Nc4ccc(C(F)(F)F)cc4)cc3C(=O)N([C@H](C)CO)C[C@@H]2C)cc1,1.75,-75.5% (inactive)
O=C(CSc1nc2cccnc2n1Cc1ccccc1)N1CCCC1,1.07,-7.2% (inactive)

Structure (SMILES),activation factor,"activity change, negative = activation"
O=C(Nc1ccccc1)Nc1cccc(Cl)c1,2.11,-111% (active)
CC(C)n1cc(CN2CCC(C(=O)Nc3cccc(-c4cccc(Cl)c4)c3)CC2)cn1,3.97,-297% (active)
Cc1ccc(NC(=O)Nc2ccc(F)c(Cl)c2)cc1,1.35,-35% (inactive)
CCCn1c(Nc2ccccc2C)nc2ccccc21,0.988,1.25% (inactive)
C=CCONC(=O)Cc1ccccc1,1.1,-9.55% (inactive)
Cc1ccc(Nc2c3c(nc4ncnn24)CC(C)CC3)cc1 (stereo not drawn),1.02,-2.1% (inactive)
C#CCOCCOCCOCCNc1nc(N2CCN(C(=O)CCCCCCCCCCNC(=O)[C@H](CCCCN)n3cc(CCO)nn3)CC2)nc(N2CCN(C(=O)CCCCCCCCCCNC(=O)[C@H](CCCN=C(N)N)n3cc(C[C@@H](C)CC)nn3)CC2)n1,3.04,-204% (active)
CC1CCCN(C(C(=O)Nc2ccc(C(C)C)cc2)c2ccc3c(c2)OCO3)C1 (stereo not drawn),1.73,-73.3% (inactive)
O=C(NCc1cccc2ccccc12)Nc1ccccc1,1.74,-74.1% (inactive)
COc1ccccc1NC(=O)c1cc(S(=O)(=O)N2CCOCC2)ccc1Cl,0.877,12.2% (inactive)
Cc1cc(NC(=O)Nc2cccc(Cl)c2)n(-c2ccccc2)n1,1.97,-97.1% (active)
CCN(CC)C(=O)[C@H]1C[C@H](CC(=O)NCCc2ccccn2)C(=O)N2CCc3c([nH]c4cc(-c5ccco5)ccc34)[C@]12C,1.27,-27% (inactive)
CC(C)N(C(=O)[C@H]1C[C@H](CC(=O)NC(C)(C)C)C(=O)N2CCc3c([nH]c4cc(-c5ccco5)ccc34)[C@]12C)C(C)C,1.09,-9% (inactive)
Cc1cc(Cn2nc(-c3ccccc3)cc2C(=O)NCc2cccc(C(F)(F)F)c2)on1,2.25,-125% (active)
COc1cc(/C=N/NC(N)=O)cc(Br)c1OCc1ccccc1C,0.961,3.9% (inactive)
CCCn1c(Cc2ccccc2)nnc1SCC(=O)N1CCOCC1,0.955,4.5% (inactive)
CCOC(=O)CCc1c(C)c(C#N)c2nc3ccccc3n2c1-n1cnc2ccccc21,1.02,-1.8% (inactive)
Cc1ccc(-c2nn3c(C)nnc3s2)cc1NC(=O)c1ccc(-c2cccc(Cl)c2)o1,0.849,15.2% (inactive)
CCOC(=O)C1=CN(Cc2cccc(F)c2)S(=O)(=O)NC1c1ccc(Br)cc1F (stereo not drawn),0.921,7.85% (inactive)
CCN(CC)C(=O)CSc1nc(-c2cccs2)cc(-c2cccs2)c1C#N,0.778,22.2% (inactive)
COc1ccc(CCn2c(C)cc(C(=O)CSc3nnc(N)s3)c2C)cc1,0.959,4.1% (inactive)

Structure (SMILES),activation factor,"activity change, negative = activation"
CCOC(=O)c1ccc(NC(=O)NC2CC3CCC(C2)N3Cc2nnnn2Cc2ccco2)cc1 (stereo not drawn),1.95,-94.8% (inactive)
CC(C)c1ccc(NC(=O)NC(C)c2ccc3c(c2)OCO3)cc1 (stereo not drawn),3.31,-231% (active)
COc1cccc(NC(=O)NC(C)C2CC3CCC2C3)c1 (stereo not drawn),1.97,-96.6% (active)
CN(C)CCCNC(=O)C[C@H]1C[C@H](C(=O)N2CCCCC2)[C@@]2(CCc3ccccc3)c3[nH]c4cc(-c5ccco5)ccc4c3CCN2C1=O,1.28,-28.4% (inactive)
Cc1nn(Cc2ccc(Cl)c(Cl)c2)c(C)c1NC(=O)c1cn(-c2ccccc2)nc1-c1ccccc1,2.62,-162% (active)
CCN(CC)S(=O)(=O)c1cccc(NC(=O)c2cc3ccccc3o2)c1,0.883,11.7% (inactive)
Cc1ccc(C(=O)NCC(=O)O)cc1S(=O)(=O)N1CCCCC1,0.994,0.55% (inactive)
CNC[C@H]1Oc2ccc(NC(=O)Nc3ccc(OC)cc3)cc2C(=O)N([C@@H](C)CO)C[C@H]1C,2.23,-123% (active)
Cc1ccc(C)c(CN2CCC(CNC(=O)Nc3cccc(Cl)c3C)CC2)c1,2.47,-147% (active)
CC(NC(=O)c1ccco1)c1ccc2c(c1)OCCO2 (stereo not drawn),0.968,3.25% (inactive)
CCOC(=O)C1=CNS(=O)(=O)NC1c1cccc(O)c1 (stereo not drawn),1.05,-5.15% (inactive)
C=C(C)c1cccc(C(C)(C)NC(=O)NC(c2ccccc2)c2ccc(OC)cc2)c1 (stereo not drawn),4.59,-359% (active)
Cn1cccc1C(=O)OCC(=O)Nc1ccc2c(c1)CCC2,1.05,-5.05% (inactive)
Cn1c(-c2ccc(F)cc2)cnc1NCc1cccc(F)c1,0.905,9.55% (inactive)
COc1ccc(OC)c(NC(=O)Cn2c(=O)n(CC(=O)NCc3ccco3)c(=O)c3ccccc32)c1,0.997,0.3% (inactive)
COc1ccccc1NS(=O)(=O)c1cccc(NC(=O)Nc2ccc(Cl)cc2)c1,1.92,-92.2% (active)
COc1cc(OC)c(C2N(c3ccccn3)C(=O)C3CCCN32)cc1OC (stereo not drawn),1.11,-10.6% (inactive)
O=C(Nc1nc(-c2cccs2)cs1)c1ccc(Cl)cc1,0.793,20.7% (inactive)
Cc1cccc(NC(=O)C2=C(O)c3ccccc3N(C)S2(=O)=O)c1,0.998,0.2% (inactive)
CCC(C)c1ccc(NC(=O)C2CC2)cc1 (stereo not drawn),1.07,-7.35% (inactive)
O=C(NCCc1ccc(Cl)cc1)c1cccnc1,0.957,4.3% (inactive)

Structure (SMILES),activation factor,"activity change, negative = activation"
COc1ccc2[nH]c3c(c2c1)CCN1C(=O)C(CC(=O)NCc2cccc(C(F)(F)F)c2)C[C@H](C(=O)N2CCOCC2)[C@@]31C (stereo partly drawn),1.08,-8.45% (inactive)
S=C(NCCN(C1CCCCC1)C1CCCC1)Nc1cccc(Cl)c1,1.69,-68.5% (inactive)
O=C(c1cccs1)n1nc(-c2ccccc2)nc1NCc1ccco1,0.857,14.4% (inactive)
COc1cc2c(cc1OC)[C@@H](NC(=O)COc1ccccc1)[C@H](OCc1ccccc1)C2,1.07,-6.55% (inactive)
CCN(CC(=O)Nc1ccc2c(c1)OCO2)Cc1nc2ccccc2c(=O)[nH]1,1.23,-23.5% (inactive)
Cc1cc2oc(=O)cc(-c3ccccc3)c2c(C)c1-c1ccc(N(C)C)cc1,0.885,11.4% (inactive)
CSCC[C@H](N)C(=O)NC[C@H]1O[C@@H](n2cnc3c(N)ncnc32)[C@H](O)[C@@H]1O,0.994,0.55% (inactive)
CC1C(C)C(O)(c2ccccc2)CCN1C (stereo not drawn),0.956,4.35% (inactive)
CCN(CC)S(=O)(=O)c1cccc(-c2nnc(SCC(=O)c3cc(C)n(C)c3C)o2)c1,0.772,22.8% (inactive)
CCOC(=O)c1ccc(NC(=O)NCc2ccccc2OC)cc1,1.8,-79.8% (inactive)
O=C(O)CS(=O)(=O)c1ccc(Oc2ccc(S(=O)(=O)CC(=O)O)cc2)cc1,1.1,-10.4% (inactive)
C1CN(c2nc3nonc3n3nnnc23)CCO1,0.972,2.75% (inactive)
Brc1ccc(-c2cnc(-c3cccs3)o2)cc1,0.944,5.65% (inactive)
CCCCNC(=O)Nc1ccc2c(c1)N(C)C(=O)c1ccccc1S2,2.25,-124% (active)
CSc1ccc(CN2CCC(n3nccc3NC(=O)CCCc3ccccc3)CC2)cc1,2.27,-126% (active)
CCOC(=O)c1c(-c2ccccc2)oc2ccc(O)c(CN(C)C)c12,0.909,9.15% (inactive)
COc1ccc(NC(=O)Nc2ccc3c(c2)C(=O)N([C@H](C)CO)C[C@H](C)[C@@H](CN(C)S(=O)(=O)c2cccs2)O3)cc1,2.1,-110% (active)
O=C(Nc1cccc(Cl)c1)Nc1cc(S(=O)(=O)N2CCCCC2)ccc1Cl,2.08,-108% (active)
Cc1ccc(NC(=O)C2CCN(S(=O)(=O)c3ccc4c(c3)NC(=O)C(C)S4)CC2)cc1Cl (stereo not drawn),1.71,-71.1% (inactive)
Cc1ccccc1C(=O)/C=C1\NC(=O)CS1,1.05,-5.35% (inactive)
COc1ccc(CC(=O)N[C@@H]2c3ccccc3CC[C@@H]2OCc2ccccc2)cc1,1.19,-18.9% (inactive)
